# Compound activity (PubChem BioAssay)
# An excerpt weighted towards active compounds, which were near 17% of everything screened.
# TGFb SMAD3 inh – qHTS for Inhibitors of TGF-b; HepG2 CAGA-GFP TGF-b/SMAD3 reporter, GFP fluorescence, 18 h; TGF-beta stimulated, 500 pg/mL final; Potency, µM (doses to about 46.1 µM), without a hit: top-dose activity, negative = inhibition, hits mostly inhibitors; 1.2% of 410,000 active; note: % is set by controls: 0 for no effect and ±100 for the full control effect; nearly all actives have a fitted effect of over 65% in size
#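 Read-out: total well GFP (ex488/em500-530) summed from mean per-cell fluorescence. Cells: HEPG2 CAGA-GFP, 1% FBS DMEM, 18 h at 37 degrees C with 500 pg/mL final TGF-beta. Unstimulated wells served as the full-inhibition control; stimulated DMSO wells = 0%.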
# ATXN2 expr inh – Primary qHTS for Inhibitors of ATXN expression. HEK-293 ATXN2-luciferase reporter, luminescence, 24 h. Potency, µM (series often up to 57 µM), for inactives: at the top dose activity change, negative = inhibition, usual class: inhibitors. 0.72% of 360,000 active. AID 1745845, 2022; note: % is set by controls: 0 for no effect and ±100 for the full control effect; nearly all actives have a fitted effect of over 55% in size
#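 qHTS (up to 57 uM final) was run with 24 h compound exposure of reporter cells at 37 °C. Each well was multiplexed: SteadyGlo luminescence measured ATXN2-luciferase expression after a fluorogenic Gly-Phe-AFC viability readout (25 uM final).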
# HepG2 tox – qHTS for Inhibitors of TGF-b: Cytotox Counterscreen. HepG2 CAGA-GFP viability, ATP luminescence, 18 h. 0.76% of 410,000 active. Potency, µM (highest dose often 46.1 µM), for the others: top-dose activity change, negative = cytotoxicity, hits mostly cytotoxic
#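 CellTiter-Glo luminescence gave cytotoxicity after 18 hours at 37 degrees C. The cells were HepG2 CAGA-GFP in 1% FBS DMEM, stimulated with 500 pg/mL TGF-beta after compound addition. %Activity was normalised to no-cell wells (complete cell-killing) and DMSO (no toxicity), and curves were fitted and classified.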
# ATXN viability – Viability Counterscreen for Primary qHTS for Inhibitors of ATXN expression; S2 cells (HEK-293 line with an ATXN2-luciferase reporter) viability, CellTiter-Fluor protease fluorescence, 24 h; Potency, µM (highest dose often 56.7 µM), usual class: cytotoxic; 0.49% of 400,000 active; note: nearly all actives have a fitted effect of over 40% in size
# TDP1 cell CPT – qHTS for Inhibitors of human tyrosyl-DNA phosphodiesterase 1 (TDP1): qHTS in cells in presence of CPT; 12% of 420,000 active; Potency, µM (titrated, usually from 46.2 µM), for the others: at the top dose activity change, negative = growth inhibition, most hits filed as inhibitors; chicken DT40 Tdp1-/-;hTDP1 cells + 20 nM CPT, ATP luminescence, 48 h; note: % is set by controls: 0 for no effect and ±100 for the full control effect; nearly all actives have a fitted effect of over 55% in size
#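 Chicken DT40 Tdp1-/- cells stably complemented with human TDP1 were seeded at 400 cells/well in medium containing 20 nM camptothecin, exposed to pin-transferred compounds, and grown at 37 °C for at least 48 hr. Viability was read as ATP luminescence.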
# TDP1 cell noCPT – qHTS for Inhibitors of human tyrosyl-DNA phosphodiesterase 1 (TDP1): qHTS in cells in absence of CPT; DT40 Tdp1-/- hTDP1 cells, no CPT, ATP luminescence, 48 h; Potency, µM (titrated, usually from 46.2 µM), for inactives: top-dose activity change, negative = growth inhibition, most hits filed as inhibitors; 15% of 420,000 active; note: % is set by controls: 0 for no effect and ±100 for the full control effect; nearly all actives have a fitted effect of over 55% in size
#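 A cellular qHTS used chicken DT40 cells lacking endogenous Tdp1 but carrying stably transfected human TDP1. Compounds were applied without camptothecin, and cell growth kinetics were judged by ATP-dependent luminescence after ≥48 hr.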
# * = called active by the depositor; i = inactive; ? = inconclusive; · = not tested or not shown; [ ] = another dose, or the depositor's remark. Calls come from the whole dose curve; as a rule, active = well fitted curve in the direction sought with a large enough effect; inconclusive = small, poorly fitted or top-dose-only effect, or another doubt; inactive = no such curve, though single readings can be large; an effect the other way counts as inactive or inconclusive. Potency is the fitted concentration of half-maximal effect.
SMILES,TGFb SMAD3 inh,ATXN2 expr inh,HepG2 tox,ATXN viability,TDP1 cell CPT,TDP1 cell noCPT
CC(=O)Oc1ccc(C23c4ccccc4C2(OC(C)=O)c2cc(OC(C)=O)ccc23)cc1 (stereo unspecified),?,?,-17%,?,23µM*,?
O=C(Nc1ccc([N+](=O)[O-])cc1)C(Cc1ccccc1)N1C(=O)c2cccc3cccc(c23)C1=O (stereo unspecified),11%,-27%,-9%,?,?,5.2µM*
CCOc1ccc2oc(=O)cc(CN3CCN(Cc4ccccc4)CC3)c2c1,-5%,·,-3%,i,?,23µM*
CCOC(=O)c1c(-c2ccc(-c3ccccc3)cc2)csc1NC(=O)CNCCN(C)C,?,?,i,?,?,23µM*
Cc1c(C(=O)NC(=S)N(Cc2ccccc2)c2ccccn2)cccc1[N+](=O)[O-],9%,·,2%,i,?,-29%
COc1ccc2ccccc2c1/C=N/Nc1ccc(Cl)c(C(=O)O)c1,-15%,22%,-4%,i,5%,-27%
CCCCN(C)C(=O)CS(=O)(=O)Cc1nc(-c2cccc(OC)c2)oc1C,0%,1%,-10%,?,-2%,-28%
O=S(=O)(c1ccc(F)cc1)N1CCCC(c2nc(-c3ccc(F)cc3)no2)C1 (stereo unspecified),4%,-10%,-13%,i,?,?
Cc1c(Cl)cccc1NC(=O)c1cnc2sc(N3CCCC3)nn2c1=O,-30%,·,0%,·,-21%,-5%
COC(=O)Cn1nc(C)c2c(C)n(-c3ccccc3)nc2c1=O,·,·,0%,·,-1%,-1%
CCOC(=O)C1(Cc2ccccc2C(F)(F)F)CCN(Cc2ccon2)CC1,-12%,-16%,-9%,?,?,15µM*
O=C(NCc1cccc(C(F)(F)F)c1)c1cccc(S(=O)(=O)NCc2ccccc2)c1,?,-6%,-48%,i,?,23µM*
Cn1nc(C(=O)N2CCN(C(c3ccccc3)c3ccccc3)CC2)c2ccccc2c1=O,-17%,-16%,-3%,i,23µM*,?
Cc1ccc2c(c1)N(C(=O)CCC(=O)N1CCOCC1)CC(C)O2 (stereo unspecified),-5%,4%,-1%,i,-1%,-5%
CCn1nc(C(=O)NNC(=O)c2cc(Cl)ccc2OC)c2ccccc2c1=O,-21%,·,-5%,·,?,?
CC(C)NC(=O)C1(S(=O)(=O)c2ccccc2)CC=CC1,37%,9%,35%,i,8%,1%
O=C(NCCc1c[nH]c2ccccc12)c1cc2sccc2n1Cc1ccccc1,-30%,-37%,-31%,i,23µM*,21µM*
COc1ccc(-n2c(-c3ccc(Cl)cc3)cc3c2CC(C)(C)CC3=O)c(OC)c1,18µM*,?,-50%,?,23µM*,18µM*
O=C(NCc1ccccc1F)c1cccc(S(=O)(=O)NCc2ccccc2)c1,-11%,-5%,-13%,i,7%,?
CCC(=O)N1CCc2cc(S(=O)(=O)NCCC(=O)NCc3ccc(C)cc3)ccc21,?,-21%,-19%,i,21µM*,?
COC(C(=O)Nc1ccnn1C1CCN(Cc2ccc(C)s2)CC1)c1ccccc1 (stereo unspecified),-18%,-1%,-12%,i,-12%,-25%
Cc1nnc(C)c2c(C)n(-c3ccc4ncccc4c3)c(C)c12,-8%,-9%[11.3 µM],0%,i,12µM*,?
Cc1cc(Br)ccc1NC(=O)CSc1c2c(nc3ccccc13)CCC2,?,·,-69%,·,15µM*,12µM*
C#CCOc1c(Br)cc(/C=N/O)cc1OCC,45%,-32%,36%,i,-17%,29µM*
CN(C)CCNc1ncnc2c1ncn2[C@H]1CN(Cc2ccccc2)C[C@@H](CO)O1,3%,10%,-8%,i,?,-23%
SMILES,TGFb SMAD3 inh,ATXN2 expr inh,HepG2 tox,ATXN viability,TDP1 cell CPT,TDP1 cell noCPT
CCN1CCN(C(=O)CN(c2cc(OC)ccc2OC)S(C)(=O)=O)CC1,1%,29%,2%,i,1%,-19%
CCc1ccc(OCC(=O)N2CCN(c3ccccn3)CC2)c(Br)c1,3%,1%,-3%,i,13µM*,?
COc1ccc(Nc2nc3c(S(=O)(=O)c4ccc(C)cc4)nnn3c3ccsc23)cc1Cl,3%,·,-12%,·,0%,-6%
CC1CCc2c(sc3ncnc(NS(=O)(=O)c4cccs4)c23)C1 (stereo unspecified),16%,-11%,7%,i,-19%,-8%
COc1ccc(CCNC(=O)c2ccc(CNS(=O)(=O)c3ccccc3)cc2)cc1OC,-1%,-12%,-36%,i,18µM*,16µM*
CCC(=O)NC(c1ccco1)c1cc(Cl)c2ccccc2c1O (stereo unspecified),?,-12%,-23%,i,·,·
Cc1ccc(CNC(=O)C2CC3Cn4c(nc5ccccc54)C3N2C)o1 (stereo unspecified),-24%,0%,7%,i,-5%,-8%
CCOCCCNC(=O)c1ccc(C2SCC(=O)N2Cc2ccccc2)cc1 (stereo unspecified),3%,2%,6%,i,-21%,?
CC1(C)OC(=O)C2=C(CC(CCc3ccccc3)OC2c2ccccc2)O1 (stereo unspecified),6%,-3%,-36%,i,13µM*,21µM*
CC1CCC(C(C)C)C(=O)/C1=C/c1ccc(N)cc1 (stereo unspecified),-19%,31%,-17%,i,15µM*,13µM*
COc1ccc(OCc2ccc(-c3nc(C#N)c(N4CCC(C)CC4)o3)o2)cc1,19%,-17%,4%,i,?,23µM*
CC(C)CCCN1C(Nc2ccccc2)=NC[C@@H]1CC(C)C,-20%,-3%,-38%,?,?,18µM*
CSc1nn(Cc2ccc(C)cc2)c(N)c1S(=O)(=O)c1ccccc1,?,-20%,-33%,i,21µM*,23µM*
CNC(=S)N(CCc1c(C)[nH]c2ccc(C)cc12)Cc1ccc(OC)c(OC)c1,?,?,-29%,?,?,?
CC(=O)c1cc(-c2ccccc2)n(CC(=O)NC2CCCC2)c1C,-3%,-1%,5%,i,-16%,-20%
CCc1ccccc1NC(=O)CN1CCN(C(=O)CNC(=O)c2ccc(N3CCCC3=O)cc2)CC1,-19%,-18%,-8%,i,-11%,-16%
